Laboratory results: PubChem BioAssay (NCI)
Compounds without any hit were thinned out: in the full panel of roughly 83,000, 20% have a hit.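 Single-concentration screen, 48 h exposure, 96-well plates. Endpoint: percent growth. Below 10 = active.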 A number with no mark means an inactive call. Activity calls are given as the source filed them.

Key:
Test in all cases: NCI-60 one-dose screen, 48 h (100 = growth as untreated, 0 = no growth, -100 = all killed)
Conditions in all cases: 10 µM unless noted
NCI-H23 lung = test system: NCI-H23 lung
NCI-H226 lung = test system: NCI-H226 lung
NCI-H322M lung = test system: NCI-H322M lung
HOP-62 NSCLC = test system: HOP-62 NSCLC
NCI-H460 lung = test system: NCI-H460 lung
HOP-92 NSCLC = test system: HOP-92 NSCLC
NCI-H522 lung = test system: NCI-H522 lung
A549/ATCC NSCLC = test system: A549/ATCC NSCLC
786-0 renal = test system: 786-0 renal
COLO 205 colon = test system: COLO 205 colon
DU-145 prostate = test system: DU-145 prostate
K-562 leukemia = test system: K-562 leukemia
MALME-3M melanoma = test system: MALME-3M melanoma
MDA-MB-231 breast = test system: MDA-MB-231 breast
RXF 393 renal = test system: RXF 393 renal
SF-268 CNS = test system: SF-268 CNS
SF-295 CNS = test system: SF-295 CNS
SF-539 CNS = test system: SF-539 CNS
UACC-257 melanoma = test system: UACC-257 melanoma
M14 melanoma = test system: M14 melanoma

Compound	growth (NCI-H23 lung)	growth (NCI-H226 lung)	growth (NCI-H322M lung)	growth (HOP-62 NSCLC)	growth (NCI-H460 lung)	growth (HOP-92 NSCLC)	growth (NCI-H522 lung)	growth (A549/ATCC NSCLC)	growth (786-0 renal)	growth (COLO 205 colon)	growth (DU-145 prostate)	growth (K-562 leukemia)	growth (MALME-3M melanoma)	growth (MDA-MB-231 breast)	growth (RXF 393 renal)	growth (SF-268 CNS)	growth (SF-295 CNS)	growth (SF-539 CNS)	growth (UACC-257 melanoma)	growth (M14 melanoma)
Cc1ccc(S(=O)(=O)n2cc([C@@]3(O)C[C@H](CSC#N)OC3=O)c3ccccc32)cc1	82%	85.3%	106%	100%	86.3%	-28.2% (active)	86.3%	70.6%	95.6%	59.2%	43.9%	48.5%	61.7%	55.3%	50.9%	72.4%	94.8%	51.2%	96.1%	66.2%
CC[C@H](C)[C@H]1O[C@]2(C=C[C@@H]1C)C[C@@H]1C[C@@H](C/C=C(\C)[C@@H](O[C@H]3C[C@H](OC)[C@@H](O[C@H]4C[C@H](OC)[C@@H](NC)[C@H](C)O4)[C@H](C)O3)[C@@H](C)/C=C/C=C3\CO[C@@H]4[C@H](O)C(C)=C[C@@H](C(=O)O1)[C@]34O)O2	-68.8% (active)	-75.2% (active)	-22.3% (active)	-60.9% (active)	-77.4% (active)	-33.8% (active)	-70.3% (active)	-51.6% (active)	-88.4% (active)	-71.6% (active)	-85.2% (active)	-41.4% (active)	-67.2% (active)	-71.9% (active)	-88.4% (active)	-56% (active)	-65.6% (active)	-79.7% (active)	-56.7% (active)	-68.6% (active)
COc1cc(C2C3=C(CCCC3=O)N(CCO)c3cc4c(cc32)CCC4)cc(OC)c1OC (stereo not given)	80.8%	103%	75.1%	92.6%	36.4%	76%	62.7%	58.9%	84.6%	74%	94.1%	78.7%	93.1%	82.1%	100%	90.4%	99.9%	106%	67.2%	98%
Oc1cc(Cl)ccc1Oc1ccc(Cl)cc1Cl	7.13% (active)	99.7%	97.6%	20.5%	3.2% (active)	-11.4% (active)	-4.34% (active)	37.5%	86.4%	105%	14.5%	11%	5.91% (active)	8.82% (active)	-9.98% (active)	21.5%	7.37% (active)	14.7%	21.4%	22.1%
CNC(=O)O/N=C(\SC)C(=O)N(C)C	93.4%	110%	111%	105%	107%	76.8%	77.5%	109%	105%	105%	117%	89.2%	117%	110%	105%	105%	113%	103%	103%	102%
CN1CCN(c2ccc(Cl)cc2)CC1	73.6%	93.8%	94.2%	93.1%	44.6%	93.7%	44.3%	69.1%	104%	89.8%	6.91% (active)	70.3%	126%	105%	66.9%	88.5%	57%	97.2%	84.4%	101%
CC(=O)Cc1ccc2c(c1)OCO2	93.9%	104%	113%	102%	109%	110%	96.1%	96%	109%	117%	111%	116%	116%	89.1%	115%	98.3%	109%	95.4%	104%	105%
Cc1cc(C(C)(C)C)ccc1O	90.9%	92.2%	104%	102%	105%	94.4%	102%	104%	111%	107%	104%	103%	104%	118%	102%	97.3%	110%	111%	100%	102%
N#CC(NC(=O)CCl)=C(Cl)Cl	28.5%	70.8%	78.6%	73.2%	50.7%	-71.5% (active)	-84.4% (active)	66.8%	-72.2% (active)	-90.4% (active)	44.1%	-23.6% (active)	-79.1% (active)	1.44% (active)	-78% (active)	28.9%	89.9%	5.84% (active)	3.34% (active)	-91.1% (active)
COc1cc(/C=C\[N+](=O)[O-])ccc1OCc1ccccc1	34.6%	105%	94.5%	30.7%	62.4%	66.3%	73.5%	64.7%	-17.4% (active)	32.7%	44.3%	0.133% (active)	77.9%	12.5%	-86.1% (active)	19.4%	48.7%	30.8%	61.8%	15.5%
O=P(O)(Nc1ccccc1)Nc1ccccc1	91.1%	102%	90.6%	83.3%	99.2%	89.1%	85.6%	91%	93.7%	115%	97%	51.9%	94.3%	109%	93.9%	102%	96.1%	91.6%	89.3%	88.4%
C[C@]12C[C@H](c3ccoc3)OC(=O)[C@H]1CC[C@@]1(C)[C@@H]2[C@H]2C=C[C@]1(O)C(=O)O2	102%	101%	79.1%	104%	108%	81.3%	68.1%	84.5%	91.9%	104%	109%	76.9%	101%	102%	102%	98.3%	91.1%	92.4%	86.2%	87.6%
CNC(=O)Oc1ccc(Cl)cc1SSc1cc(Cl)ccc1OC(=O)NC	65.4%	102%	103%	95.2%	60.1%	42.7%	51.2%	103%	110%	110%	96.7%	63.1%	78.2%	78.3%	107%	65.8%	75.7%	98.2%	79%	112%
C[C@@]12CCCc3coc(c31)C(=O)c1cc3c(cc12)C(=O)C1=C(NCCS1(=O)=O)C3=O	-36.4% (active)	7.87% (active)	-6.28% (active)	-9.65% (active)	0.0882% (active)	-30.6% (active)	-55.6% (active)	-10.7% (active)	6.38% (active)	-78.1% (active)	-91.8% (active)	-38.6% (active)	-98.2% (active)	-23.7% (active)	6.73% (active)	-1.36% (active)	2.57% (active)	-63.4% (active)	-94.2% (active)	-80.9% (active)
